Experimental data reported in PubChem BioAssay (NCI).
About 79,000 compounds went through this panel and 15% of them were active in at least one assay; those are over-represented in the sample as a whole. Values without a mark were called inactive. Activity calls are given as the source filed them. Rule as the data show it: active = growth inhibition above about 70%; inactive = the rest.

What was measured:
[1] = NCI Yeast Anticancer Drug Screen. Data for the rad50 strain (AID 155);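 also: 0% = growth of vehicle-only cultures of the same strain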; conditions: S. cerevisiae rad50 strain growth inhibition; at 50.0 µM; active compounds read high
Outline: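 Readout: growth inhibition relative to vehicle-treated cultures. Compound exposure was carried out in a genetically defined yeast strain deficient in DNA damage repair.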

[2] = NCI Yeast Anticancer Drug Screen. Data for the mec2-1 strain (AID 157); conditions: S. cerevisiae mec2-1 strain, at 50.0 µM, active compounds read high
Outline: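 Readout is yeast growth inhibition, normalised to vehicle-treated controls, in the mec2-1 strain exposed to compound.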

[3] = NCI Yeast Anticancer Drug Screen. Data for the sgs1 mgt1 strain (AID 161);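 also: 0% = growth of cultures given vehicle only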; conditions: S. cerevisiae sgs1 mgt1 strain, at 50.0 µM, active compounds read high
Outline: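 Yeast cells carrying a defined DNA-repair defect were exposed to test compounds. Growth inhibition was measured relative to vehicle-treated controls.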

[4] = NCI Yeast Anticancer Drug Screen. Data for the cln2 rad14 strain (AID 165);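 also: 0% = growth equal to vehicle treated cultures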; conditions: S. cerevisiae cln2 rad14 strain, at 50.0 µM, active compounds read high
Outline: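 Relative to vehicle controls, growth inhibition of compound-treated cln2 rad14 yeast was recorded.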

[5] = NCI Yeast Anticancer Drug Screen. Data for the bub3 strain (AID 167); conditions: S. cerevisiae bub3 mutant strain, at 50.0 µM, active compounds read high
Outline: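 Readout: yeast growth inhibition, expressed relative to vehicle-only wells. The test organism is a mutant strain from a panel with lesions in DNA repair or checkpoint genes.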

[6] = NCI Yeast Anticancer Drug Screen. Data for the mlh1 rad18 strain (AID 175); conditions: S. cerevisiae mlh1 rad18 strain growth inhibition; at 50.0 µM; active compounds read high
Outline: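 Test agents were incubated with a yeast strain of defined genotype (DNA damage repair defect). Inhibition of growth was derived by comparison with vehicle-exposed cultures.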

N#C/C(c1nc2ccccc2[nH]1)=c1\s/c(=C(/N)O)c(=N)n1-c1ccccc1
growth inhibition [1]: -31.6% | growth inhibition [2]: -26% | growth inhibition [3]: -32.4% | growth inhibition [4]: -30.1% | growth inhibition [5]: -34.1% | growth inhibition [6]: -47.6%

C/C(=N/NC(N)=S)c1cn[nH]c1C
growth inhibition [1]: -64.3% | growth inhibition [2]: -19.9% | growth inhibition [3]: -16.1% | growth inhibition [4]: -55.4% | growth inhibition [5]: 4.5% | growth inhibition [6]: -1.6%

C=CCCc1cc(OC)ccc1C(=O)C(C)C
growth inhibition [1]: 4.3% | growth inhibition [2]: -17.8% | growth inhibition [3]: -20.1% | growth inhibition [4]: -20.8% | growth inhibition [5]: 0.2% | growth inhibition [6]: -12.6%

Cc1nc2cnc(N)nc2nc1C
growth inhibition [1]: -6.85% | growth inhibition [2]: -16.9% | growth inhibition [3]: -3.65% | growth inhibition [4]: -40.4% | growth inhibition [5]: 0.8% | growth inhibition [6]: 0.75%

COc1ccc2c(CCn3ccccc3=O)cccc2c1
growth inhibition [1]: -13.3% | growth inhibition [2]: -8.5% | growth inhibition [3]: 7.55% | growth inhibition [4]: -13.9% | growth inhibition [5]: 44.9% | growth inhibition [6]: -11.2%

C=C1CC(C)(C)CN(Cc2ccc([N+](=O)[O-])cc2)C(C(=O)OC)=C1C(=O)OC
growth inhibition [1]: 20.4% | growth inhibition [2]: -2.55% | growth inhibition [3]: 24.4% | growth inhibition [4]: 16.8% | growth inhibition [5]: -13.8% | growth inhibition [6]: 13.2%

O=c1c(SCc2ccccc2Cl)c(SCc2ccccc2Cl)cnn1-c1ccccc1
growth inhibition [1]: 10.7% | growth inhibition [2]: -3.05% | growth inhibition [3]: 12.6% | growth inhibition [4]: 23.4% | growth inhibition [5]: 7.15% | growth inhibition [6]: 1.45%

N#CC1=C(c2ccccc2)NNC(c2ccc(Cl)cc2)CC1=O (configuration not stated)
growth inhibition [1]: -18.1% | growth inhibition [2]: -1.45% | growth inhibition [3]: 2.4% | growth inhibition [4]: 6.8% | growth inhibition [5]: -22.6% | growth inhibition [6]: 36.5%

COc1ccc([Se][Se]c2ccc(OC)cc2NC(C)=O)c(NC(C)=O)c1
growth inhibition [1]: 19.8% | growth inhibition [2]: -6.8% | growth inhibition [3]: 18.1% | growth inhibition [4]: 16.1% | growth inhibition [5]: 27.9% | growth inhibition [6]: 7.15%

Cc1cc(-c2ccc(Cl)cc2)c(C#N)c(=S)n1C1OC(CO)C(O)C(O)C1O (configuration not stated)
growth inhibition [1]: -19.4% | growth inhibition [2]: -11% | growth inhibition [3]: -5.3% | growth inhibition [4]: 2.8% | growth inhibition [5]: -2.95% | growth inhibition [6]: 2.8%

OC1CCCCC12CC2 (configuration not stated)
growth inhibition [1]: 3.85% | growth inhibition [2]: 1.5% | growth inhibition [3]: 5% | growth inhibition [4]: -3.55% | growth inhibition [5]: -15.2% | growth inhibition [6]: -3.2%

COC(=O)CCCC(Sc1ccccc1)C(=O)OC (configuration not stated)
growth inhibition [1]: 3.7% | growth inhibition [2]: 0.6% | growth inhibition [3]: 15.7% | growth inhibition [4]: -7.4% | growth inhibition [5]: 7.85% | growth inhibition [6]: 6.75%

CC(=O)Nc1cc2c(cc1Br)Cc1cc(Br)ccc1-2
growth inhibition [1]: -4.15% | growth inhibition [2]: -4.1% | growth inhibition [3]: -8.2% | growth inhibition [4]: -4.5% | growth inhibition [5]: 1.1% | growth inhibition [6]: -14.2%

C/C(Cl)=C/CC1(C)CCCC(C)(C)CC1=O (configuration not stated)
growth inhibition [1]: 6.4% | growth inhibition [2]: 7.4% | growth inhibition [3]: 1.5% | growth inhibition [4]: 2.05% | growth inhibition [5]: 1.85% | growth inhibition [6]: -10.3%

COc1ccc(C(=O)c2ccccc2)c(OC(=O)Nc2ccc(Cl)cc2)c1
growth inhibition [1]: 14.8% | growth inhibition [2]: -3.4% | growth inhibition [3]: 14.9% | growth inhibition [4]: 3.8% | growth inhibition [5]: 12.6% | growth inhibition [6]: 16.6%

CC(=O)N1OCCc2ccccc21
growth inhibition [1]: 8.2% | growth inhibition [2]: -0.15% | growth inhibition [3]: -6.65% | growth inhibition [4]: -37.5% | growth inhibition [5]: -5.5% | growth inhibition [6]: -1.45%

NC(=O)C1C2CC3C(C2)C31 (configuration not stated)
growth inhibition [1]: 2.9% | growth inhibition [2]: 11.2% | growth inhibition [3]: -1% | growth inhibition [4]: -1% | growth inhibition [5]: 3.4% | growth inhibition [6]: 4.95%

CC(=O)Nc1cc([N+](=O)[O-])c2[nH]c(=O)c3ccccc3c2c1
growth inhibition [1]: -7.7% | growth inhibition [2]: -6.7% | growth inhibition [3]: -12.4% | growth inhibition [4]: -9.45% | growth inhibition [5]: -3.2% | growth inhibition [6]: -0.15%

O=S(O)CCCSSc1ccccc1
growth inhibition [1]: 38.5% | growth inhibition [2]: 22.4% | growth inhibition [3]: 40.1% | growth inhibition [4]: 56.1% | growth inhibition [5]: 40.7% | growth inhibition [6]: 67.2%

N#Cc1ccccc1/C=N/O
growth inhibition [1]: 0.15% | growth inhibition [2]: -6.55% | growth inhibition [3]: -8.75% | growth inhibition [4]: 0.95% | growth inhibition [5]: -18.4% | growth inhibition [6]: -14.1%

NC(=O)N/N=C(/c1nc2ccc([N+](=O)[O-])cc2[nH]c1=O)C(O)c1ccco1 (configuration not stated)
growth inhibition [1]: 5.35% | growth inhibition [2]: -9.65% | growth inhibition [3]: -11.1% | growth inhibition [4]: 19.8% | growth inhibition [5]: -19% | growth inhibition [6]: 3.5%

CC1(C)COCOC1c1ccccc1 (configuration not stated)
growth inhibition [1]: -6.2% | growth inhibition [2]: 11.3% | growth inhibition [3]: -21.4% | growth inhibition [4]: -11.8% | growth inhibition [5]: -1% | growth inhibition [6]: 6.4%

O=C1c2cccnc2-c2nccc3c2c1nc1ccccc13
growth inhibition [1]: 90.3% (active) | growth inhibition [2]: 92.8% (active) | growth inhibition [3]: 91% (active) | growth inhibition [4]: 91.4% (active) | growth inhibition [5]: 91.5% (active) | growth inhibition [6]: 90.7% (active)

O=C1C[C@H]2CCCC[C@@H]2O1
growth inhibition [1]: 2% | growth inhibition [2]: 3.55% | growth inhibition [3]: 26.5% | growth inhibition [4]: 39.1% | growth inhibition [5]: -13.5% | growth inhibition [6]: -6%

COC(=O)/C=C/C1C2C3(CCC(C)C12C)OCCS3 (configuration not stated)
growth inhibition [1]: -23.4% | growth inhibition [2]: -14.2% | growth inhibition [3]: -4.45% | growth inhibition [4]: -5.3% | growth inhibition [5]: -6.95% | growth inhibition [6]: -30.1%

COc1ccc(-c2nnc(-c3ccc(OC)cc3)o2)cc1
growth inhibition [1]: 20.1% | growth inhibition [2]: -2.85% | growth inhibition [3]: 16.5% | growth inhibition [4]: 0.2% | growth inhibition [5]: 1.15% | growth inhibition [6]: -7.95%

[O-][N+](O)=C1c2ccccc2-c2ccccc21
growth inhibition [1]: 7.4% | growth inhibition [2]: 2.95% | growth inhibition [3]: 0.65% | growth inhibition [4]: -21.4% | growth inhibition [5]: 3.75% | growth inhibition [6]: 11.1%

CN(C)c1nnnn1-c1c(N)n(C)c(=O)n(C)c1=O
growth inhibition [1]: -30.1% | growth inhibition [2]: -23.2% | growth inhibition [3]: 0% | growth inhibition [4]: 6.4% | growth inhibition [5]: -26.8% | growth inhibition [6]: -27.1%

N#CCC(=O)N/N=C(\C#N)c1ccccc1
growth inhibition [1]: 8.65% | growth inhibition [2]: 1.95% | growth inhibition [3]: 0.55% | growth inhibition [4]: -51.9% | growth inhibition [5]: -18.1% | growth inhibition [6]: 0.75%

CC(=O)Oc1ccc(/C=N\N(C)CN(C)/N=C/c2ccc(OC(C)=O)cc2)cc1
growth inhibition [1]: 14% | growth inhibition [2]: -9.65% | growth inhibition [3]: 31.6% | growth inhibition [4]: 18.4% | growth inhibition [5]: 1.65% | growth inhibition [6]: 17.7%

CC1(C)N=C(c2ccccc2)SC1(C)C
growth inhibition [1]: -13.6% | growth inhibition [2]: -12.2% | growth inhibition [3]: -21.8% | growth inhibition [4]: -49.4% | growth inhibition [5]: 1.65% | growth inhibition [6]: -36.5%

COC1=CC(=O)C(CC=C(C)C)=CC1=O
growth inhibition [1]: 5.65% | growth inhibition [2]: -9.9% | growth inhibition [3]: -1.2% | growth inhibition [4]: -62.4% | growth inhibition [5]: -8.9% | growth inhibition [6]: -3.2%

Cc1cc(C)c(NS(=O)c2cccc(C(F)(F)F)c2)c(C)c1 (configuration not stated)
growth inhibition [1]: -47.1% | growth inhibition [2]: -26.5% | growth inhibition [3]: -61% | growth inhibition [4]: -9.75% | growth inhibition [5]: -31.4% | growth inhibition [6]: -43%

CCNC(CC(N)=O)C(=O)O (configuration not stated)
growth inhibition [1]: -22.1% | growth inhibition [2]: -3.75% | growth inhibition [3]: 0.15% | growth inhibition [4]: -4.05% | growth inhibition [5]: -26.4% | growth inhibition [6]: -11.6%

O=C(NC1(C(=O)O)CCCC1)c1ccccc1
growth inhibition [1]: -34.5% | growth inhibition [2]: -27.2% | growth inhibition [3]: -12.7% | growth inhibition [4]: -31.7% | growth inhibition [5]: -4.35% | growth inhibition [6]: 0.7%

CC(CN1CCCC1)OC(=O)C(c1ccccc1)C1CCCC1 (configuration not stated)
growth inhibition [1]: 6.15% | growth inhibition [2]: -20.9% | growth inhibition [3]: 20.1% | growth inhibition [4]: -50.2% | growth inhibition [5]: -4.85% | growth inhibition [6]: -14.2%

S=C(Nc1ccccc1)Nc1nc(-c2ccccc2)c(N=Nc2ccc(Cl)cc2)s1
growth inhibition [1]: 42.5% | growth inhibition [2]: 2.6% | growth inhibition [3]: 22.2% | growth inhibition [4]: 18.6% | growth inhibition [5]: -0.85% | growth inhibition [6]: 9.45%

CC(=O)N1Cc2c(nc[nH]c2=O)C1C (configuration not stated)
growth inhibition [1]: -8.05% | growth inhibition [2]: 27.4% | growth inhibition [3]: -7.6% | growth inhibition [4]: 14.9% | growth inhibition [5]: 5.2% | growth inhibition [6]: 0.45%

CCCC(=O)OCc1ccc(Cl)cc1Cl
growth inhibition [1]: 31.6% | growth inhibition [2]: 13.3% | growth inhibition [3]: 14.8% | growth inhibition [4]: 7.75% | growth inhibition [5]: 0% | growth inhibition [6]: 13.9%

C[n+]1c(-c2ccc(/C=N/NC(=O)C(=O)N/N=C/c3ccc(-c4cn5ccsc5[n+]4C)cc3)cc2)cn2ccsc21
growth inhibition [1]: 85.5% (active) | growth inhibition [2]: 88% (active) | growth inhibition [3]: 86.8% (active) | growth inhibition [4]: 76.6% (active) | growth inhibition [5]: 88.7% (active) | growth inhibition [6]: 86.5% (active)

c1cncc(CNc2ncn[nH]2)c1
growth inhibition [1]: -2.5% | growth inhibition [2]: 8.3% | growth inhibition [3]: -24.1% | growth inhibition [4]: -50.3% | growth inhibition [5]: -24.9% | growth inhibition [6]: -29.8%

CCCC1OC1(CC)C(=O)OCC(CC)(COC(=O)C1(CC)OC1CCC)COC(=O)C1(CC)OC1CCC (configuration not stated)
growth inhibition [1]: -7.4% | growth inhibition [2]: -19.5% | growth inhibition [3]: 1.25% | growth inhibition [4]: -2.05% | growth inhibition [5]: 4.35% | growth inhibition [6]: 4%
